Data on eight compounds can be found in PubChem BioAssay (Tox21).

Where “and” joins values, the source holds several entries; their conditions need not be identical. Identical values can stand only once. Records with an inconclusive call do not appear. Some structures have more than one record in an assay (separate samples or runs), and their calls can disagree. Calls of active or inactive are those of the source. Unless noted, calls follow the shape of the full dose curve.

Test [1] in a line: Nuclear factor erythroid 2-related factor 2/antioxidant responsive element (Nrf2/ARE) small molecule agonists: qHTS cell viability counter screen in human keratinocytes (AID 1919968; active = well fitted curve in the direction sought with a large enough effect in the repeat runs; an effect the other way counts as inactive or inconclusive; also: nearly all actives have a fitted effect of over 55% in size; also: potency is read from the fitted curve at half-maximal effect). Summed up: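 CellTiter-Fluor fluorescence, read 1 h after reagent, gave viability in the same wells as the ARE-luciferase assay. KeratinoSens cells (1,500/well) had 23 h compound exposure at 37 C/5% CO2 following 5 h plating.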

The nature of test [2]: Nuclear factor erythroid 2-related factor 2/antioxidant responsive element (Nrf2/ARE) small molecule agonists: luciferase reporter gene qHTS assay in human keratinocytes (AID 1919969). Also: nearly all actives have a fitted effect of over 35% in size. Also: potency is read from the fitted curve at half-maximal effect.
The target of test [3] is Gonadotropin-releasing hormone receptor (Homo sapiens) (UniProt P30968). Briefly: Human gonadotropin-releasing hormone receptor (GnRHR) small molecule agonists, calcium flux assay in GnRHR-HEK293 cells (AID 1920063). Also: nearly all actives have a fitted effect of over 35% in size. Summed up: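 Agonist mode: compounds at 15 concentrations, in triplicate, went onto calcium dye-loaded GnRHR-HEK293 cells. Intracellular calcium was then followed as 480/540 nm fluorescence at 1 s intervals over 3 min.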

Test [4] has as its target KiSS-1 receptor (Homo sapiens) (UniProt Q969F8). Briefly: Human kisspeptin (KISS1R) small molecule agonists, calcium flux assay in KISS1R-HEK293 cells (AID 1920064; active = well fitted curve in the direction sought with a large enough effect in the repeat runs; an effect the other way counts as inactive or inconclusive). Summed up: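 Agonist mode: intracellular calcium rise tracked at 1 s intervals over 3 min (480/540 nm) immediately after compound addition to dye-loaded KISS1R-HEK293 stable cells. Each compound tested at 15 concentrations in triplicate.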

The nature of test [5]: G protein-coupled receptor (GPCR) small molecule agonists, calcium flux assay: HEK293 wild type cell line counter screen (AID 1920065). Summed up: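 Calcium flux counter screen: compound added in agonist mode at 15 concentrations in triplicate to dye-loaded parental HEK293 cells. Fluorescence (480/540) read kinetically for 3 min; ATP served as positive control.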
A short description of test [6]: p53 small molecule agonists, cell-based qHTS assay with human liver microsomes: qHTS cell viability counter screen (AID 1963579). Also: nearly all actives have a fitted effect of over 45% in size. Also: potency is read from the fitted curve at half-maximal effect. Summed up:
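Viability of p53RE-bla cells is measured as CellTiter-Glo luminescence following a 16 h, 37 C incubation with compound, liver microsomes from human donors and NADPH.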

Test [7] can be described thus: p53 small molecule agonists, cell-based qHTS assay with rat liver microsomes: qHTS cell viability counter screen (AID 1963580). Also: nearly all actives have a fitted effect of over 45% in size. Also: potency is read from the fitted curve at half-maximal effect. Summed up: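 Rat liver microsome (0.5 mg/mL final) and NADPH (0.5 mg/mL final) co-incubation with compounds for 16 h at 37 C on HCT-116 p53RE-bla cells; cytotoxicity taken from intracellular ATP luminescence.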
Test [8] is described as follows: p53 small molecule agonists, cell-based qHTS assay: qHTS cell viability counter screen (AID 1963581). Also: nearly all actives have a fitted effect of over 45% in size. Also: potency is read from the fitted curve at half-maximal effect. Summed up:
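Counter screen read by CellTiter-Glo luminescence (ATP content, 30 min at room temperature), run in the same wells as the beta-lactamase reporter read. HCT-116 p53RE-bla cells saw compounds for 16 h at 37 C.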

Test [9] deals with 5-hydroxytryptamine receptor 2A (Homo sapiens) (UniProt P28223). The test can be described thus: 5-hydroxytryptamine receptor 2A (HTR2A) small molecule antagonists, cell-based qHTS assay (AID 1963586). Also: nearly all actives have a fitted effect of over 45% in size. Also: potency is read from the fitted curve at half-maximal effect. Summed up:
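CHO cells stably expressing human HTR2A were plated for 18 h at 37 C, then loaded with calcium dye for 1 h. Compounds were preincubated 5 min at room temperature before DOI (4 nM solution) was added. Kinetic fluorescence was read for 3 min.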

Test [10] shares this target. The test can be described thus: 5-hydroxytryptamine receptor 2A (HTR2A) small molecule agonists, cell-based qHTS assay (AID 1963587). Also: nearly all actives have a fitted effect of over 30% in size. Also: potency is read from the fitted curve at half-maximal effect. Summed up: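 Kinetic calcium-flux fluorescence (2 min, 1 sec intervals) after compound addition in agonist mode. HTR2A-CHO cells were cultured 18 h, then dye-loaded 1 h at 37 C.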
Test [11] has as its target Muscarinic acetylcholine receptor M1 (Homo sapiens) (UniProt P11229). The test can be described thus: Cholinergic receptor muscarinic 1 (CHRM1) small molecule antagonists, cell-based qHTS assay (AID 1963588). Also: nearly all actives have a fitted effect of over 40% in size. Also: potency is read from the fitted curve at half-maximal effect. Summed up:
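Compounds were tested at 15 concentrations in three independent runs. Dye-loaded CHRM1-CHO cells were exposed 5 min at room temperature before stimulation by acetylcholine added at 50nM. Intracellular calcium was read kinetically on FDSS for 3 min.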

The target is the same in test [12]. The test can be described thus: Cholinergic receptor muscarinic 1 (CHRM1) small molecule agonists, cell-based qHTS assay (AID 1963589). Also: nearly all actives have a fitted effect of over 35% in size. Summed up:
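Agonist-mode calcium-flux screen: compounds at 15 concentrations, three independent runs, were pin-transferred onto dye-loaded human CHRM1-CHO cells. Fluorescence was then recorded kinetically every second over minutes.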

The nature of test [13]: cAMP Responsive Elements (CRE) small molecule agonists, cell-based qHTS assay (AID 1963590). Summed up: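 Agonist mode: compound added to CRE-bla HEK 293T cells (2,000/well, 18 h after plating) for 3 h at 37 C/5% CO2. Reporter activity detected via FRET beta-lactamase substrate, 2 h room-temperature loading.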
The nature of test [14]: cAMP Responsive Elements (CRE) small molecule antagonists, cell-based qHTS assay (AID 1963591; active = well fitted inhibition curve with a large enough effect in the signal ratio in the repeat runs, not every such curve was filed as active; the % refers to the signal ratio). Summed up: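 Antagonist mode: compounds are added alongside the adenylyl cyclase activator NKH477 (0.25 uM final) to CRE-bla HEK293T cells for 3 h. LiveBLAzer FRET substrate, 2 h at room temperature, reports bla expression.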
For test [15], the target named is Beta-2 adrenergic receptor (Homo sapiens) (UniProt P07550). The test can be described thus: Adrenergic beta2 receptor (ADRB2) small molecule antagonists, cell-based qHTS assay (AID 1963592). Also: series mostly up to about 92 µM; nearly all actives have a fitted effect of over 50% in size. Summed up: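 Assay format: CHO-ADRB2 cells, 18-20hr seeding at 37C/5% CO2, then compound plus 1nM isoproterenol agonist mix for 0.5hr RT. Homogeneous time-resolved fluorescence cAMP detection after 1hr, expressed as 665/615 nm ratio.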

Test [16] deals with D(2) dopamine receptor (Homo sapiens) (UniProt P14416). The test can be described thus: Dopamine D2 receptor (DRD2) small molecule agonists, cell-based qHTS assay (AID 1963594). Also: nearly all actives have a fitted effect of over 35% in size. Summed up:
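cAMP accumulation in DRD2-HEK293 cells measured by HTRF after 1 h detection; compounds added 10 min before NKH477 (200nM […]) forskolin-analogue stimulation, 30 min at room temperature, with Ro20-1724 present at 0.1 mM final.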

The target is the same in test [17]. The test can be described thus: Dopamine D2 receptor (DRD2) small molecule antagonists, cell-based qHTS assay (AID 1963595; active = well fitted inhibition curve with a large enough effect in the signal ratio in the repeat runs, with a control signal flat; the % refers to the signal ratio; also: potency is read from the fitted curve at half-maximal effect). Summed up: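 Antagonist mode in DRD2-HEK293 cells: after compound addition with 0.1 mM Ro20-1724, cells received quinpirole (12 nM) and NKH477 (200 nM) for 30 min at room temperature; HTRF cAMP read after 1 h detection.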
Test [18] addresses Beta-2 adrenergic receptor (Homo sapiens) (UniProt P07550). The test can be described thus: Adrenergic beta2 receptor (ADRB2) small molecule agonists, cell-based qHTS assay (AID 1963593).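 Also: CHO cells stably overexpressing human ADRB2.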 Summed up:
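CHO cells stably over-expressing ADRB2 were plated overnight at 37C, then dosed with compounds plus a stimulation mix containing 100uM IBMX and 25uM Ro-20-1724 for 0.5hr at room temperature. cAMP was measured by HTRF competition, 1hr.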
% is scaled to controls: 0 for no effect and ±100 for the full control effect.

Chain of Gonadotropin-releasing hormone receptor (Homo sapiens) (P30968 whole entry, looked up): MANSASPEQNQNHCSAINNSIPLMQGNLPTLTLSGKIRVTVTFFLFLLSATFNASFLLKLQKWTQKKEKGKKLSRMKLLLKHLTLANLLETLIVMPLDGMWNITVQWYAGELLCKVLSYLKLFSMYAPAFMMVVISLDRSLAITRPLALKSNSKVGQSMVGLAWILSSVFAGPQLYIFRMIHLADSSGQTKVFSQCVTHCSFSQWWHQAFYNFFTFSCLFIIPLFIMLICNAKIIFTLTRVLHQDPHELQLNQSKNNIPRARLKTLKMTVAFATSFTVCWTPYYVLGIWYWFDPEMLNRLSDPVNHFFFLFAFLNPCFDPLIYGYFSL
Chain of Muscarinic acetylcholine receptor M1 (Homo sapiens) (P11229 whole entry, looked up): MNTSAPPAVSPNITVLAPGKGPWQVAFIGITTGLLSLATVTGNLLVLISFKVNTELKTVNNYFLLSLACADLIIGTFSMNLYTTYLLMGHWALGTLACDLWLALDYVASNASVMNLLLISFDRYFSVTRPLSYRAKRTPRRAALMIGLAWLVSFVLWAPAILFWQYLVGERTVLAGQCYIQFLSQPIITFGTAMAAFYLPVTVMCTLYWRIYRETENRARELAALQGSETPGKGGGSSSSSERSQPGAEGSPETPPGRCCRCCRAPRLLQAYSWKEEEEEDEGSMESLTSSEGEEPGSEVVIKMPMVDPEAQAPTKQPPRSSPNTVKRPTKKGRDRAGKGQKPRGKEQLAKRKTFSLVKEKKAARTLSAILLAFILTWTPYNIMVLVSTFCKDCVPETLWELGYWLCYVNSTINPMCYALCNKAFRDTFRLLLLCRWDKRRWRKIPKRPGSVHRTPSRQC
Chain of D(2) dopamine receptor (Homo sapiens) (P14416 whole entry, looked up): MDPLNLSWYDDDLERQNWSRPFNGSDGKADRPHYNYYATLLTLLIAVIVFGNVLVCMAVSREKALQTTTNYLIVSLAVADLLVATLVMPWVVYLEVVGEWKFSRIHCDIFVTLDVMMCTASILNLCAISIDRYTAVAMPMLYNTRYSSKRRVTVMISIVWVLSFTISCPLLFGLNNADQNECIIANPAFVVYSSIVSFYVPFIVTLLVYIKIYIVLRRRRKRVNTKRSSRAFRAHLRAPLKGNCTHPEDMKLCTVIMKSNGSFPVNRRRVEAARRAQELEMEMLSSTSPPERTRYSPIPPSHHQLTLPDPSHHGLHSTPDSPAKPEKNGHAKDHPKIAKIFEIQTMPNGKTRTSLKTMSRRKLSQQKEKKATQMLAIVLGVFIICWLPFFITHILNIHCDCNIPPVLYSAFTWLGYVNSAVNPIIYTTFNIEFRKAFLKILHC
Chain of KiSS-1 receptor (Homo sapiens) (Q969F8 whole entry, looked up): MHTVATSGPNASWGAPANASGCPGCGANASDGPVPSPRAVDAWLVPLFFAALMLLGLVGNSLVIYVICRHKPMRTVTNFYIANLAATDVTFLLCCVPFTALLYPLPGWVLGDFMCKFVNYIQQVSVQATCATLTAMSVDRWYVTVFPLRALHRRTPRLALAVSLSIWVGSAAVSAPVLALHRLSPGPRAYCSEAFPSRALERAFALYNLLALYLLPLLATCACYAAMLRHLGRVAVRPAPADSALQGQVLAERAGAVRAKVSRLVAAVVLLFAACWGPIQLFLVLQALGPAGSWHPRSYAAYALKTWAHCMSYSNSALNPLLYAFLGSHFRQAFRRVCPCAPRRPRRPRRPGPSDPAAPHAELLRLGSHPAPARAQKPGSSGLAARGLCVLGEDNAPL
Chain of 5-hydroxytryptamine receptor 2A (Homo sapiens) (P28223 whole entry, looked up): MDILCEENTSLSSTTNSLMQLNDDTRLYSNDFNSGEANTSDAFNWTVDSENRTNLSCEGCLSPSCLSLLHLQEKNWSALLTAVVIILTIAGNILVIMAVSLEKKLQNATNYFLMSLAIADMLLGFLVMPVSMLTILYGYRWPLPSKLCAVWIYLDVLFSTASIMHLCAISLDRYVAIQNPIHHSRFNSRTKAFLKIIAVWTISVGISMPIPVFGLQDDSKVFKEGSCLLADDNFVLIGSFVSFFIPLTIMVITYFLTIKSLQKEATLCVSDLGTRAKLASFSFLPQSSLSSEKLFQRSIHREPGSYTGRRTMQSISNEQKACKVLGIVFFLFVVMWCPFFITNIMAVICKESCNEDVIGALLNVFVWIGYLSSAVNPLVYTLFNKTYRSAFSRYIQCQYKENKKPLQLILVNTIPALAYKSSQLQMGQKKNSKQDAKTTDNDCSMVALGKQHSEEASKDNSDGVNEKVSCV
Chain of Beta-2 adrenergic receptor (Homo sapiens) (P07550 whole entry, looked up): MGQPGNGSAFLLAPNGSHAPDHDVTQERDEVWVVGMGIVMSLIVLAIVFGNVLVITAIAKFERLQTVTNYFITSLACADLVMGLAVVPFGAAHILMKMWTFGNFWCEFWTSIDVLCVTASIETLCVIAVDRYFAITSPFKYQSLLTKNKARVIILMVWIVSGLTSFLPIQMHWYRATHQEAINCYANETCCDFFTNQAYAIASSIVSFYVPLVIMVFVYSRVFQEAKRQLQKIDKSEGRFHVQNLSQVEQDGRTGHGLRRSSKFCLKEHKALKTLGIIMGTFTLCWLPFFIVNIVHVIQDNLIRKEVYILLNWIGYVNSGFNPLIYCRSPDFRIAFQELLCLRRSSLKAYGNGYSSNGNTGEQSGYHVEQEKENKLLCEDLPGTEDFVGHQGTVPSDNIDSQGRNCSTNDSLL

For the compound `NCCNCCNCCNCCN`, the Potency result in test [1], in test [2], in test [3], in test [4], in test [5] and in test [6] was “inactive” in each case. Moreover, the Potency entry in test [7], in [8], in test [9], in test [10], in [11] and in [12] was “inactive” each time. The Potency entry in test [13], in test [15], in [16] and in test [17] was “inactive” in each case. In addition, in test [14], the activity change, negative = inhibition was -9.22% [at 8.39 µM] (inactive).

Consider `Cc1cccc(C)c1[N+](=O)[O-]`, for which the Potency entry in test [1], in [2], in [3], in test [4], in test [5] and in [6] was “inactive” each time. The Potency entry in test [7], in [8], in [10], in [12], in test [13] and in test [14] was “inactive” each time. Further, the Potency result in test [15], in [18] and in test [17] was “inactive” in each case.

Regarding `C=C(C)[C@H]1CC=C(C)C(=O)C1`, the Potency entry in test [1], in test [2], in [3], in [4], in [5] and in test [6] was “inactive” in each case. The Potency result in test [7], in test [8], in [9], in [10], in test [11] and in test [13] was “inactive” throughout. In addition, the Potency entry in [14], in test [15], in test [16] and in [17] was “inactive” throughout.

Regarding `CCC(=O)O[C@H]1[C@H](O[C@@H]2[C@@H](C)[C@H](O[C@H]3C[C@@](C)(OC)[C@@H](O)[C@H](C)O3)[C@@H](C)C(=O)O[C@H](CC)[C@@](C)(O)[C@H](O)[C@@H](C)C(=O)[C@H](C)C[C@@]2(C)O)O[C@H](C)C[C@@H]1N(C)C`, the Potency result in [1], in test [2], in test [3], in test [4], in [5] and in [6] was “inactive” each time. For the same compound, the Potency entry in test [7], in test [8], in test [13], in [14], in test [15] and in test [16] was “inactive” each time. Further, in test [17], the Potency entry was “inactive”.

As for `CCCCCOC(C)=O`, the Potency entry in test [1], in test [3], in test [4], in [5], in [6] and in test [7] was “inactive” throughout. Also, the Potency entry in test [8], in test [9], in [11], in test [12], in test [14] and in [15] was “inactive” each time. Besides, the Potency entry in test [18], in [16] and in test [17] was “inactive” in each case. The Potency in test [2] is 68.6 µM (active).

Turning to `Nc1nc(N)nc(-c2ccccc2)n1`, the Potency result in [1], in test [2], in test [3], in [4], in [5] and in test [6] was “inactive” throughout. Moreover, the Potency result in [7], in [8], in test [9], in test [10], in test [11] and in test [12] was “inactive” each time. Moreover, the Potency result in test [13], in test [14], in test [15], in test [16] and in [17] was “inactive” throughout.

With `Cc1cc(O)cc(C)c1Cl`, the Potency entry in test [1], in test [2], in [3], in [4], in test [5] and in test [6] was “inactive” throughout. Also, the Potency entry in [7], in test [8], in [13], in [14], in [15] and in test [16] was “inactive” in each case. The Potency entry in test [17] is “inactive”.

As to `CCCCCCCCCCCCCC[P+](CCCC)(CCCC)CCCC`, the Potency in test [1] was 9.63 µM (active) and 24.3 µM (active); in test [6], 45.5 µM (active) and 20.4 µM (active); in test [7] it was 45.5 µM (active) and 40.8 µM (active); in test [8], 20.3 µM (active) and 25.7 µM (active); in test [9], 14.8 µM (active) and 18.8 µM (active); in test [10], 21.8 µM (active) and 54.9 µM (active). Besides, the Potency result was “inactive and 9.42 µM (active)” in test [11]; 17.1 µM (active) and 43.3 µM (active) in test [17]. In addition, the Potency entry in test [2], in test [3], in test [4], in test [5], in test [12] and in [15] was “inactive” throughout. The Potency entry in [18] and in test [16] was “inactive” each time.
